U2OS ROS induce: inducers of reactive oxygen species in cancer cells. actives 2% (n = 46,000). U2OS ROS induction, H2DCF-DA fluorescence. AID 624156. ROS induction (% of piperlongumine), % at 10 µM; in the data active = ROS induction above about 79%, passing the limit was not always enough;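 also: 0% = DMSO vehicle median and 100% = reference compound median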
PD-1 reverse act: activators reversing PD-1 mediated T-cell inhibition; 29,000 tested, under 10 active; activation, % (test concentration not listed); primary human CD4 T cells, PD-L1 beads, CellTiter-Glo 96 h; AID 2316; call rule not given here;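 also: 0% = median vehicle wells and 100% = positive control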
YB-1 expression: YB-1 expression inhibition; U2OS, qRT-PCR YB-1 vs CDIP delta delta Cp, 16 h; hits give high values; zero = DMSO, each unit about twofold; delta delta Cp (YB-1 minus CDIP) (concentration not given with the values); actives 0.37% (n = 30,000);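 active = delta delta Cp rounded down to an integer at or above 3, about 3 SD of DMSO wells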;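 also: higher means less YB-1 transcript or more CDIP transcript relative to DMSO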
Numbers without * were called inactive. The list is not random: actives were taken first. Their share in the collection is about 2.1%.

For COC(=O)C1=COC(C)C2CN3CCc4c([nH]c5cc(OC)ccc45)C3CC12 (stereo unspecified) the results were U2OS ROS induce 103.3*, PD-1 reverse act 0.1 and YB-1 expression -0.0496.
For CNc1ccccc1C(=O)O the results were U2OS ROS induce 5.9 and YB-1 expression 0.204.
`CC(/C=C/[C@@]1(C)[C@H](C)CCC(=O)[C@@H]1C)=C\Cc1c(O)c(Cl)c(C)c(C=O)c1O` gave U2OS ROS induce -5.4, PD-1 reverse act -4.6 and YB-1 expression 0.456.
C=C(CO)C(=O)O[C@H]1CC(=C)[C@@H]2C[C@H](O)C(=C)[C@@H]2[C@H]2OC(=O)C(=C)[C@@H]21 was read as U2OS ROS induce 96.1*, PD-1 reverse act -3.8 and YB-1 expression 0.676.
For O=C(CCCN1CCC2(CC1)C(=O)NCN2c1ccccc1)c1ccc(F)cc1 the results were U2OS ROS induce 98.1* and YB-1 expression 0.121.
`CN(CC(=O)Nc1ccc(Cl)cc1C(=O)c1ccccc1)S(=O)(=O)c1ccc(Cl)cc1` gave U2OS ROS induce 5.9 and PD-1 reverse act -0.6.
For C=C1[C@@H](C)[C@H]2[C@H](Cc3ccccc3)NC(=O)[C@]23OC(=O)/C=C\[C@H](O)CCC[C@@H](C)C/C=C/[C@H]3[C@@H]1O the results were U2OS ROS induce -0.7, PD-1 reverse act -12.9 and YB-1 expression 0.465.
Screening C/C1=C/[C@@H](C)C/C=C/[C@H]2[C@@H]3O[C@]3(C)[C@@H](C)[C@H]3[C@H](Cc4c[nH]c5ccccc45)NC(=O)[C@]32C(=O)/C=C\C(=O)[C@@H]1O returned U2OS ROS induce 46.8 and YB-1 expression 0.48.
Screening CCOC(=O)C1=C(N)Oc2c(c(=O)oc3ccccc23)C12C(=O)N(CC(=O)OC)c1ccccc12 (stereo unspecified) returned U2OS ROS induce 97.1*, PD-1 reverse act -0.2 and YB-1 expression -0.559.
Screening O=C1NCN(c2ccccc2)C12CCN(CCCOc1ccc(F)cc1)CC2 returned U2OS ROS induce 0.0 and YB-1 expression -0.0848.
`C=C(CO)C(=O)O[C@H]1C/C(C)=C\CC/C(CO)=C\[C@H]2OC(=O)C(=C)[C@H]12` gave U2OS ROS induce 72.6, PD-1 reverse act -17.5 and YB-1 expression -8.45.
`O=C(NC1CN2CCC1CC2)c1cccc(Cl)c1` (stereo unspecified) gave U2OS ROS induce 87.7*, PD-1 reverse act 0.6 and YB-1 expression -0.588.
For CC1(C)C(=O)C=C[C@@]2(C)C1C(=O)C(=O)[C@]1(C)C2CC[C@@]2(C)[C@H](c3ccoc3)C[C@H]3O[C@]321 (stereo partly specified) the results were U2OS ROS induce 178.5* and YB-1 expression 0.446.
Screening Clc1cccc(N2CCNCC2)c1 returned U2OS ROS induce -8.8 and YB-1 expression 0.174.
For C[C@@H]1CN([C@@H](C)CO)C(=O)CCCn2nncc2CO[C@@H]1CN(C)C(=O)Oc1ccc2ccccc2c1 the results were U2OS ROS induce 43.7 and YB-1 expression 0.284.
CCOC(=O)C1=C(N)Oc2c(c(=O)oc3ccccc23)C1c1ccccc1 (stereo unspecified) was read as U2OS ROS induce -4.8.
Screening C=CC1C[N+]2([O-])CCC1CC2C(O)c1ccnc2ccccc12 (stereo unspecified) returned U2OS ROS induce 2.2 and YB-1 expression 0.505.
For COC(=O)C1=COC(C)C2CN3CCC4(C(=O)Nc5ccccc54)C3CC12 (stereo unspecified) the results were U2OS ROS induce 10.3, PD-1 reverse act 1.8 and YB-1 expression -0.146.
`C/C=C(/C)C(=O)O[C@H]1C(C)=C2[C@H]([C@@H]1OC(=O)CCCCC)[C@@](C)(OC(C)=O)C[C@H](OC(=O)CCC)[C@@]1(O)[C@H]2OC(=O)[C@@]1(C)O` gave U2OS ROS induce 8.6 and PD-1 reverse act -42.3.
CC(=O)OC[C@]12C[C@H](O)C(C)=C[C@H]1O[C@@H]1[C@H](O)[C@@H](OC(C)=O)[C@@]2(C)[C@]12CO2 was read as U2OS ROS induce -2.4, PD-1 reverse act -5.2 and YB-1 expression 1.19.
C[C@@H]1CN([C@H](C)CO)C(=O)CCCn2nncc2CO[C@@H]1CN(C)C(=O)Oc1ccc2ccccc2c1 was read as U2OS ROS induce 149.4* and YB-1 expression -0.0369.
C/C=C\C(=O)O[C@@H]1C[C@H]2O[C@@H]3C=C(C)C(=O)C[C@]3(C)[C@]1(C)[C@]21CO1 was read as U2OS ROS induce 6.1, PD-1 reverse act -8.6 and YB-1 expression 0.983.
C[CH2][Hg][S]c1ccccc1C(=O)O was read as U2OS ROS induce 135.9* and YB-1 expression -0.604.
Screening CCC(C)(O)C(=O)O[C@H]1C(=O)O[C@@H]2C[C@H]3C(C)=CC(=O)[C@@H](O)[C@]3(C)[C@H]3[C@@]4(O)OC[C@]32[C@@H]1[C@@H](C)[C@H]4O (stereo partly specified) returned U2OS ROS induce 64.3, PD-1 reverse act -7.4 and YB-1 expression 0.743.

Screening results from PubChem BioAssay.
